TTR transcr act = TTR transcription activation, primary screen; hit rate 1.3% among 92,000; activation, % at 16.7 µM; SH-SY5Y TTR promoter Gaussia luciferase, luminescence; 100% = recombinant luciferase protein wells;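 active = activation above the mean of all tested compounds plus 3 SD, cut at about 9.5% in these data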;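 note: cells exposed to compounds for one day before reading; 0% = median of all test compound wells on the plate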
TTR inh HuH7 = HuH7 TTR transcription inhibition, counter-screen; inhibition, % at 16.7 µM; shares compounds with TTR transcr act; hit rate 4% among 1,100; HuH7 TTR promoter-Gaussia luciferase reporter, luminescence; AID 1117279;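 active = average inhibition above the solvent-only control wells' mean plus 3 SD, cut at about 15% in these data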;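 note: 0% = cells with DMSO only and 100% = cells with inhibitor control FD; inhibitors lower well luminescence so higher value means more inhibition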
TTR act confirm = human TTR transcription activation, confirmation | shares compounds with TTR transcr act | SHSY5Y TTR promoter Gaussia luciferase, luminescence; 100% = purified Lucia enzyme wells, no cells | activation, % at 16.7 µM | 1,100 tested, under 10 active;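 active = mean activation above a set limit taken from the earlier primary screen, cut at about 11% in these data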;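 note: 0% = DMSO-treated cells and 100% = recombinant Lucia luciferase without cells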
* marks the source's active call; other numbers are inactive results; ! = repeats disagree. Shown is part of a subset that was picked to be rich in hits.

SMILES	TTR transcr act	others
CCC(=O)Nc1cnc(NC(=O)c2cccc(F)c2)cc1C	-0.1
CCOC(=O)[C@@]12CCC3=C1N(CCC3)C(=O)[C@H](CC(=O)NCC1CCCCC1)C2	2.3
Cc1ccc(-c2cn(CCN)c(-c3ccncc3)n2)cc1	2.0
CCCCCCCCN1C(=O)[C@@H](CC(=O)N2CCCC2)C[C@@]2(C(=O)OC)C1=C[C@H](C(C)C)O[C@@H]2C1CC1	-1.8
O=C1CCC(CCc2nc3ccccc3[nH]2)(c2ccccc2)C(=O)N1 (centres undefined)	21.5*	TTR inh HuH7=7.7;TTR act confirm=3.2
COc1ccc(C2C(C#N)=C(N)OC3=C2C(=O)CC(C)(C)C3)cc1 (centres undefined)	2.0
Cn1c(=O)c2c(nc(CN3CCc4ccccc4C3)n2Cc2ccccc2)n(C)c1=O	-3.5
CNC(=O)c1sc(=S)n(-c2ccc(OC)cc2)c1N	0.2
COc1ccc(C(=O)C2CCCN(C(=O)c3cccc(N(C)C)c3)C2)cc1OC (centres undefined)	11.7*	TTR inh HuH7=-11.9;TTR act confirm=0.3
O=C(CCN1C(=O)c2ccccc2C1=O)N1CCN(c2ccccn2)CC1	0.0
COc1ccc(O)c(/C=N/NC(=O)CSc2nnc(C)n2-c2ccccc2)c1	11.1*	TTR inh HuH7=-16.9;TTR act confirm=1.3
COC(=O)[C@]12C[C@H](CC(=O)NCC3CCCCC3)C(=O)N(Cc3cccc4ccccc34)C1=C[C@H](COCc1ccccc1)O[C@@H]2C	1.6
COc1ccc(-c2nnc(SCC(=O)NCc3cccs3)n2C(C)C)cc1	11.4*	TTR inh HuH7=-10.2;TTR act confirm=1.7
COP1(=O)CCOCC[C@H](CC(C)C)NC(=O)[C@H](CC(C)C)N1 (some centres undefined)	-1.4
O=C(CNC(=O)c1[nH]cnc1C(=O)NC(c1ccccc1)c1ccccc1)OCc1ccccc1	10.7*	TTR inh HuH7=-23.0;TTR act confirm=-0.6
COC(=O)[C@H](CC1(c2cn(S(=O)(=O)CC[Si](C)(C)C)c3ccccc23)C(=O)Nc2ccccc21)NC(=O)OC(C)(C)C (some centres undefined)	-1.2
O=C(NCCN1CCOCC1)c1cc(-c2ccc(F)cc2)on1	4.3
CC(C)Oc1ccc(Oc2ccc(C#C[C@H](C)N3C(=O)c4ccccc4C3=O)cc2)cn1	2.5
CCC(CC)n1c(C)cc(=O)n1C(CC)CC	-0.3
COc1cc2c(=O)n(CC3CCCO3)c(=O)n(CC(=O)Nc3cccc(Cl)c3)c2cc1OC (centres undefined)	10.4*	TTR inh HuH7=-27.5;TTR act confirm=-0.4
COC(=O)C1CN(CCc2ccccc2)CCS(=O)(=O)N1Cc1ccccc1F (centres undefined)	2.9
CCCCCCC(=O)n1ccc2ccc(-c3ccc4ccn(Cc5ccc(OC)cc5)c4c3)cc21	-1.1
CC1(C)C=Cc2ccc(O)c(C(=O)/C=C/c3ccccc3)c2O1	-0.3
CCCCn1c2c(cc(C(=O)OC)c1=O)C(=O)CCC2	23.5*	TTR inh HuH7=-0.1;TTR act confirm=-0.9
CCc1ccc(-n2nc3ccc(NC(=O)c4ccc5c(c4)OCO5)cc3n2)cc1	13.9*	TTR inh HuH7=-2.4;TTR act confirm=0.2
SMILES	TTR transcr act	others
CCOC(=O)c1sc(N(Cc2ccccc2)C(=O)COC(=O)c2ccccc2O)nc1C	13.0*	TTR inh HuH7=-13.5;TTR act confirm=0.7
O=C(CSc1cccc[n+]1[O-])Nc1ccc(Cl)cc1F	11.1*	TTR inh HuH7=-10.0;TTR act confirm=0.5
CCCC[C@H](C(=O)N(C)c1ccccc1)[C@@H](O)c1ccc(Cl)cc1	-0.1
Cc1csc(NC(=O)c2ccccc2)n1	-0.5
COC(=O)[C@]12C[C@H](CC(=O)N3CCOCC3)C(=O)N(Cc3cccc4ccccc34)C1=C[C@H](C1CCCC1)O[C@@H]2C	-1.0
COCCN(CC(=O)Nc1cccc(C)c1C)C(=O)c1ccc(S(=O)(=O)N2CCOCC2)cc1	9.8*	TTR inh HuH7=-11.5;TTR act confirm=0.7
Cc1cccc(C(=O)NNC(=O)c2ccccc2-n2cccc2)c1	-0.5
CCC(=O)c1ccc(OCC(=O)N(C)CC(=O)Nc2cccc(F)c2)cc1	10.0*	TTR inh HuH7=-13.5;TTR act confirm=-0.1
COc1ccccc1N1CCN(C(=O)CSc2nc3ccccc3nc2N2CCC(C)CC2)CC1	-0.9
Cc1nc(N2CCN(C(=O)C3CC3)CC2)c2c3c(sc2n1)CC(C)CC3 (centres undefined)	0.2
CC(C)(C)C(=O)N1CCC(O)(CS(=O)(=O)Cc2ccccc2Cl)CC1	4.5
COC(=O)c1[nH]c2cccc(OC)c2c1NC(=O)CCN1CCN(c2ccccc2F)CC1	-3.5
CCOc1ccc(C(=O)Nc2cccc(C(=O)O)c2C)cc1Cl	2.7
COC(=O)C1CN(Cc2ccccc2)CCS(=O)(=O)N1Cc1ccccc1F (centres undefined)	-0.6
COC(=O)[C@]12C[C@H](CC(=O)N3CCSCC3)C(=O)N(Cc3cccc4ccccc34)C1=C[C@H](C(C)(C)C)O[C@@H]2C	1.1
O=C(NC1CCN(Cc2ccccc2)CC1)c1ccccc1Cl	1.1
CN(C)C(CNC(=O)Cc1cccc(C(F)(F)F)c1)c1ccccc1 (centres undefined)	14.8*	TTR inh HuH7=-11.8;TTR act confirm=0.4
Cc1ccc(C)c(SCC(=O)NCc2ccco2)c1	-0.1
COc1ccc(C2c3ccccc3NC3C2C(=O)N(Cc2ccc(OC)cc2OC)[C@H]3Cc2ccccc2)cc1 (some centres undefined)	0.3
CC1(C)Oc2ccc3ccc(=O)oc3c2-c2cnoc21	-0.5
O=c1c2c3c(sc2n2c(=S)[nH]nc2n1-c1ccccc1)CCC3	1.5
CC[C@]12c3[nH]c4cc(-c5ccco5)ccc4c3CCN1C(=O)[C@@H](CC(=O)NCCC1=CCCCC1)C[C@@H]2C(=O)N1CCN(C(=O)C2CC2)CC1	4.0
C/C=C/C(=O)OCC(=O)Nc1ccc(OC)c(Cl)c1	11.8*	TTR inh HuH7=-10.4;TTR act confirm=0.7
CC(C)[C@@H](C)/C=C/[C@@H](C)[C@H]1CC[C@@H]2[C@]1(C)CCC1[C@]23C=C[C@]2(C[C@@H](O)CC[C@]12C)N(c1ccc(Br)cn1)O3 (some centres undefined)	0.1
CC(C)[C@H](NC(=O)N1CC(=O)Nc2ccccc21)C(=O)N[C@@H](Cc1ccccc1)C(=O)O	2.0
SMILES	TTR transcr act	others
Cc1ccc(S(=O)(=O)NC[C@@H]2C[C@H](c3ccccc3)ON2S(=O)(=O)c2ccc(C)cc2)cc1	10.1*	TTR inh HuH7=-10.1;TTR act confirm=-1.5
COc1ccc(Cn2ccc3ccc(-c4ccc5ccn(Cc6ccc(OC)cc6)c5c4)cc32)cc1	-0.9
Cc1ccc(CNC(=O)O[C@H]2CC[C@@]34CCCN3C(=O)CCC[C@H]4C2)cc1	0.2
CCCC/C=C1/[C@H](c2ccccc2)N(C)C2=N[C@@H](c3ccccc3)CC(=O)N21	1.1
COc1ccccc1NC(=O)CCC(=O)c1ccc(-c2ccccc2)cc1	-2.9
Cc1cc(-c2ccccc2)[nH]c(=O)c1C#N	0.2
O=[N+]([O-])c1cnc2ccccc2c1Sc1ccccc1	-0.1
C[C@H]1[C@@H](OC(=O)NCc2cccc(Cl)c2)CC[C@@]23CCCN2C(=O)CCC[C@@H]13	0.7
O=C1CCC[C@H]2C[C@H](NCc3ccc(Cl)c(Cl)c3)CC[C@]23CCCN13	-0.5
O=C(O[C@H]1CC[C@@]23CCCN2C(=O)CCC[C@H]3C1)N1CCCC1	1.2
CC(C)(C)OC(=O)N[C@@H]1C=CC(=O)C1	-1.1
CCCCCCCC(=O)N[C@H]1CC[C@@]23CCCN2C(=O)CCC[C@H]3[C@H]1CCC	0.0
COc1ccc(C(=O)NCC(=O)OCC(=O)NCCC2=CCCCC2)cc1	0.4
O=C(N[C@@H]1CC[C@H]2SC[C@H](C(=O)O)N2C1=O)OCC1c2ccccc2-c2ccccc21	-5.3
O=C1CCCc2c1cc(C(=O)O)c(=O)n2-c1ccccc1	1.5
COC(=O)c1cc(C#N)c(=O)[nH]c1C	0.3
O=C(CCn1c(=O)oc2ccccc21)Nc1ccc(N2CCOCC2)cc1	1.7
